Assay outcomes from PubChem.
tim10-1 inh – growth inhibitors of tim10-1 mutant yeast; S. cerevisiae tim10-1 ts strain growth, BacTiter-Glo, 24 h; inhibition, % at 20 µM; 2.2% of 330,000 active; AID 463190;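 active = inhibition of at least 40%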;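 also: mutant grown at 25 °C; 0% = DMSO wells with yeast and 100% = wells holding no yeast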
tim23-1 inh – tim23-1 yeast growth inhibition. inhibition, % at 20 µM. 1.3% of 330,000 active. S. cerevisiae tim23-1 growth, BacTiter-Glo luminescence, 24 h;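 active = growth inhibition of the mutant yeast at or above 50%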;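 also: temperature-sensitive mutant grown at 25 °C; plate controls were DMSO-treated mutant yeast for no effect and medium wells lacking yeast for full effect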
NALP1 yeast inh – inhibitors of NALP1 inflammasome in yeast. S. cerevisiae NALP1/ASC/caspase-1 growth, X-gal OD620, 72 h. inhibition, % at 10 µM. 0.61% of 280,000 active; in the data active = inhibition mostly above about 24%, no sharp cut-off; inactive = mostly below about 32%
NLRP3 yeast inh – NALP3 inhibition in yeast; AID 2825; Yeast reconstituted NLRP3/ASC/caspase-1, beta-gal luminescence, 24 h; inhibition, % at 10 µM; 0.39% of 330,000 active;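 active = inhibition of 50% or more; inactive = inhibition below 50%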;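 also: plate controls were induced DMSO wells for no effect and uninduced yeast grown without galactose for full effect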
TIM10 inh – TIM10 yeast growth inhibition | inhibition, % at 10 µM | S. cerevisiae TIM10 strain growth, BacTiter-Glo luminescence, 24 h | 1.4% of 330,000 active;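 active = inhibition of 40% or more at the single tested concentration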;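 also: wild-type TIM10 isogenic control strain grown at permissive 25 °C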
tim10 confirm – confirmation of TIM10 yeast growth inhibitors. 63% of 4,600 active. shares compounds with TIM10 inh. S. cerevisiae tim10 strain growth, BacTiter-Glo luminescence, 24 h. AID 463215. inhibition, % at 10 µM;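 active = inhibition of yeast growth at or above a set limit in either of two replicates at 10 µM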;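 also: this counterscreen used the strain with wild-type TIM10; 0% = yeast with DMSO and 100% = medium wells lacking yeast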
* marks the source's active call; other numbers are inactive results; nt = not tested or not shown. Shown are actives, neighbours in structure and some others; about 4.1% of the full set was active somewhere.

SMILES | tim10-1 inh | tim23-1 inh | NALP1 yeast inh | NLRP3 yeast inh | TIM10 inh | tim10 confirm
C=CCN=c1scc(-c2ccccc2)n1/N=C/c1ccccn1 | 28.1 | 44.9 | 26.3 | 19.9 | 48.3* | 43.1*
C=CCn1c(SCc2ccc3nonc3c2)nnc1-c1cccs1 | 38.0 | 26.5 | 9.1 | -14.9 | 47.7* | 25.6*
CC(=O)Nc1ccc(Oc2nc(-c3ccccn3)nc3ccccc23)cc1 | 17.2 | 2.5 | 19.2 | -0.3 | 17.6 | nt
Oc1ccccc1/C=N/n1c(COc2ccccc2)n[nH]c1=S | 36.8 | 41.9 | -22.9 | 24.6 | 13.1 | nt
CCC(Cc1ccccc1)n1c(=S)[nH]c2ccccc2c1=O (stereo unspecified) | 34.0 | 23.8 | 5.8 | 17.5 | 49.5* | 38.0*
Cc1[nH]c2ccccc2c1/C=N/Nc1nc(Nc2ccccc2)nc(N2CCOCC2)n1 | 23.7 | 17.7 | 5.9 | 26.1 | 51.8* | 35.0*
COc1cccc(/C=N/n2cnc3cc(C)c(C)cc32)c1OC | 35.1 | 27.2 | nt | 21.7 | 42.3* | 36.3*
COc1ccc2cc3cc(C(=O)NCCCN4CCc5ccccc5C4)sc3nc2c1 | 7.9 | 12.7 | 3.8 | -2.5 | 62.8* | 54.3*
NC(=O)c1ccc(OCC(=O)N2CCNC2=O)cc1 | 9.3 | 12.7 | nt | 11.0 | -8.5 | nt
CCc1nnc(NC(=O)COc2ccccc2[N+](=O)[O-])s1 | 6.7 | 12.9 | 5.6 | 12.9 | 40.1* | -2.8
CC1CN(C(=O)c2cc(S(=O)(=O)N3CCCCC3)ccc2Cl)CC(C)O1 (stereo unspecified) | 2.3 | 3.5 | nt | -0.4 | -4.1 | nt
O=C(Nc1ccc(Cn2ccnc2)cc1)c1cccc(C(F)(F)F)c1 | -0.5 | -9.5 | 3.8 | 22.4 | -3.3 | nt
CCC1Nc2ncnc(N3CCCCC3)c2N(Cc2ccc(Br)cc2)C1=O (stereo unspecified) | 23.5 | 33.4 | nt | 22.2 | 25.8 | nt
O=C(Nc1ccc(Cl)c(Cl)c1)Nc1ccccc1NS(=O)(=O)c1cccs1 | 19.5 | -142.4 | 31.3 | 4.9 | 46.9* | 25.4
O=C(N/N=C/c1ccccc1)c1ccco1 | -14.4 | 14.6 | -38.4 | 7.7 | -2.0 | nt
O=C(NCC1(N2CCOCC2)CCCCC1)c1cccc(S(=O)(=O)N2CCc3ccccc3C2)c1 | 5.1 | 30.4 | 17.7 | 8.5 | 9.5 | nt
COc1cccc(CNC(=O)c2cccc(S(=O)(=O)N3CCN(C)CC3)c2)c1 | -15.1 | -10.1 | 5.5 | 11.5 | -6.0 | nt
COc1ccc(-c2csc(CCn3nc(C)cc3C)n2)cc1OC | -1.4 | 18.5 | -29.2 | 2.0 | -3.4 | nt
O=C(Nc1ccccc1Cl)c1ccc(Cl)cc1Cl | -2.9 | 2.9 | -15.8 | -4.0 | 3.9 | nt
CCc1cccc(N=c2c([N+](=O)[O-])nn(-c3ccc(Cl)cc3)n2O)c1 | 33.8 | 33.5 | 7.4 | 33.5 | 46.5* | 29.8
CNC(=O)C(=O)Nc1ccc2c(c1)N(S(=O)(=O)c1cccs1)CCC2 | 24.5 | 30.4 | nt | 5.0 | 22.0 | nt
Cc1ccccc1C(N)c1ccncc1 (stereo unspecified) | -7.1 | -8.4 | -6.4 | 1.2 | 81.2* | 3.3
S=C(NCCc1ccccc1)N/N=C/c1ccc(Cl)cc1 | 12.4 | 42.0 | nt | 16.7 | 40.6* | 33.4*
CN(Cc1ccccc1)C(=O)CCS(=O)(=O)c1ccc2c(c1)NC(=O)CS2 | 13.8 | 18.0 | 9.3 | 13.3 | 4.2 | nt
O=C(COc1ccc(Br)cc1Br)NC(=O)NC1CCCC1 | 9.6 | 44.8 | 19.0 | 39.8 | 21.0 | nt
SMILES | tim10-1 inh | tim23-1 inh | NALP1 yeast inh | NLRP3 yeast inh | TIM10 inh | tim10 confirm
Cc1cc2nc(C)n3c4ccccc4nc3n2n1 | 37.9 | 42.8 | -14.4 | 16.4 | 58.7* | 44.9*
C#CCOCCOCCOCCNc1nc(N2CCN(C(=O)[C@H](CCCCN)n3cc([C@@H](N)CO)nn3)CC2)nc(N2CCN(C(=O)[C@H](Cc3cc4ccccc4[nH]3)n3cc([C@@H](N)CC(C)C)nn3)CC2)n1 | -19.3 | -5.8 | 19.5 | 11.1 | 94.2* | 0.8
CC(=O)Nc1ccc(/C=N/Nc2nncc3ccccc23)cc1 | nt | nt | -9.5 | nt | nt | nt
CC1CCCC(NC(=O)Cn2cc(C(F)(F)F)cc(Cl)c2=O)C1C (stereo unspecified) | -16.2 | 2.3 | nt | -0.9 | 3.2 | nt
Cc1ccccc1CS(=O)(=O)Cc1ccc(C(=O)NCCCN2CC(C)CC(C)C2)o1 (stereo unspecified) | -8.1 | 0.0 | -0.2 | -2.1 | 95.3* | -2.5
c1ccc2c(c1)c1ccccc1n1c(-c3ccc4c(c3)OCO4)nnc21 | 37.4 | 41.8 | -12.0 | 23.9 | 67.6* | 8.2
COc1ccc(-c2nn(-c3ccccc3)cc2C(=O)Nc2nccs2)cc1 | 36.2 | 45.0 | 16.7 | 15.6 | 42.9* | 29.6
COc1ccc(NC2CCCN(C(=O)c3ccc4[nH]c(C)c(C)c4c3)C2)cc1 (stereo unspecified) | 14.1 | 19.5 | 21.9 | 7.8 | 4.0 | nt
Cc1ccc(S(=O)(=O)/N=C2\C=C(Nc3cccc(C(=O)O)c3)C(=O)c3ccccc32)cc1 | 18.2 | 32.2 | 7.4 | 22.2 | 17.8 | nt
CCCN(CC(=O)Nc1ccccc1C)C(=O)Cc1cccs1 | 8.8 | 7.5 | nt | 15.9 | 5.4 | nt
O=C(c1cc2cc(F)ccc2[nH]1)N1CCN(c2cccc(Cl)c2)CC1 | 10.2 | 11.9 | 13.3 | 10.3 | 15.1 | nt
Cc1csc(Nc2nc(N)c(C(=O)Nc3ccccc3)o2)n1 | -16.6 | 46.7 | 24.9 | 9.2 | 43.3* | 29.5
Fc1ccc(Nc2nc(N/N=C/c3ccco3)nc(N3CCCCC3)n2)cc1 | 12.8 | 40.6 | 14.7 | 23.2 | 40.1* | 21.8
CCOc1ccc(S(=O)(=O)n2c([N+](=O)[O-])cnc2C)c(C)c1C | -2.2 | 11.6 | -1.0 | 15.4 | 97.2* | 10.6
O=C(Nc1cccnc1)c1ccc([N+](=O)[O-])o1 | -4.9 | 9.9 | 21.0 | 15.1 | -29.3 | nt
COc1ccc(/C=N/Nc2nc(Nc3ccccc3)nc(N3CCCCC3)n2)c(OC)c1 | 29.6 | 24.9 | 17.1 | 21.8 | 40.9* | -32.5
COc1cccc(NC(=O)N2CCCC2C(=O)NC23CC4CC(CC(C4)C2)C3)c1 (stereo unspecified) | 8.7 | 23.8 | 10.2 | 11.3 | -4.2 | nt
O=C(CCCN1C(=O)/C(=C/c2cccc(Br)c2)SC1=S)Nc1cccnc1 | 37.3 | 24.7 | -3.9 | 18.1 | 21.4 | nt
COc1cc(NC(=O)c2ccc(S(=O)(=O)N(C)c3ccccc3OC)cc2)cc(OC)c1 | 18.6 | 28.6 | nt | -2.9 | 16.6 | nt
O=C(Nc1ccccc1F)C1CCN(S(=O)(=O)c2cccc3nonc23)CC1 | 0.9 | 5.3 | 24.4 | -1.1 | -9.4 | nt
Cc1ccccc1-n1c(-c2csc3ccccc23)n[nH]c1=S | 34.7 | 31.6 | 15.2 | 7.9 | 40.4* | -30.5
COc1ccccc1-c1coc2c(CN3CCCC(C)C3)c(O)ccc2c1=O (stereo unspecified) | 13.3 | 7.0 | 3.3 | 16.2 | 6.0 | nt
CC(=O)Nc1ccc(SCC(=O)Nc2cc(C(C)(C)C)nn2-c2ccccc2)cc1 | 21.5 | 18.3 | 10.5 | 0.2 | 8.4 | nt
CCOc1ccccc1NC(=O)COC(=O)c1nc2nccc(C)n2n1 | 7.7 | 8.8 | nt | -3.8 | -3.2 | nt
CCC(C)(C)n1nnnc1C(c1cccnc1)N1CCCc2ccccc21 (stereo unspecified) | 38.5 | 34.7 | 6.7 | -0.9 | 40.2* | 36.9*
CCc1ccc(N(C(=O)c2ccco2)C(C(=O)NC2CCCC2)c2ccco2)cc1 (stereo unspecified) | 27.3 | 22.5 | nt | -0.9 | 41.5* | -26.9
